The list is not random: actives were taken first. Their share in the collection is about 10%.
BAZ2B inh – qHTS Assay for Inhibitors of BAZ2B; Bromodomain adjacent to zinc finger domain protein 2B (Homo sapiens), Q9UIF8; Potency, µM (doses to about 114 µM), inactives show at the highest dose activity change, negative = inhibition, hits mostly inhibitors; 4.4% of 360,000 active; AlphaScreen BAZ2B-H3K14Ac peptide displacement; AID 504333, 2011; also: potency is read from the fitted curve at half-maximal effect; % is scaled to controls: 0 for no effect and ±100 for the full control effect; nearly all actives have a fitted effect of over 60% in size
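BAZ2B (50 nM) with biotin-H3(5-23)K14Ac peptide (50 nM) in PBS pH 7.4, 0.01% Tween-20, preformed 30 min, then compound 30 min at room temperature; top concentration 110uM. AlphaScreen streptavidin donor/nickel chelate acceptor beads (10 ug/mL final), 20 min dark, signal read.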
JMJD2A Tudor inh – qHTS Assay for Inhibitors of JMJD2A-Tudor Domain; AlphaScreen JMJD2A-Tudor / H3K4me3 peptide binding; Potency, µM (series often up to 114 µM), for inactives: at the highest dose activity change, negative = inhibition, most hits filed as inhibitors; 4.4% of 390,000 active; AID 504339, 2011; also: potency is read from the fitted curve at half-maximal effect; % is scaled to controls: 0 for no effect and ±100 for the full control effect; nearly all actives have a fitted effect of over 50% in size
HP1b binding inh – HTS for Inhibitors of HP1-beta Chromodomain Interactions with Methylated Histone Tails; Chromobox protein homolog 1 (Homo sapiens), P83916; AlphaScreen HP1-beta / biotin-H3K9me3 peptide binding; Potency, µM (series often up to 114 µM), inactives show top-dose activity change, negative = inhibition, actives largely listed as inhibitors; 0.56% of 390,000 active; AID 540317, 2011; also: potency is read from the fitted curve at half-maximal effect; nearly all actives have a fitted effect of over 70% in size
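Compound inhibition of the preformed complex between 50 nM HP1-beta and 50 nM biotinylated H3K9me3 peptide was read by AlphaScreen. Buffer was PBS pH 7.4 with 0.01% Tween-20. Incubations ran 30 min at room temperature, with 10 ug/mL donor/acceptor beads.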
G9a block – qHTS Assay for Inhibitors of Histone Lysine Methyltransferase G9a. Histone-lysine N-methyltransferase EHMT2 (Homo sapiens), Q96KQ7. 8.8% of 350,000 active. Potency, µM (doses to about 102 µM), without a hit: at the top dose activity, negative = inhibition, most hits filed as inhibitors. G9a H3K9 monomethylation, AlphaScreen, 2 h; also: potency is read from the fitted curve at half-maximal effect; % is scaled to controls: 0 for no effect and ±100 for the full control effect; nearly all actives have a fitted effect of over 75% in size
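G9a (20 nM) preincubated 15 min RT with compounds, then 500 nM biotinylated H3K9 peptide and 20 uM SAM added; 2 h RT reaction. Monomethyl-H3K9 product detected by AlphaScreen with anti-H3K9me1 antibody, streptavidin donor and anti-rabbit IgG acceptor beads.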
Six1-Eya2 inh – qHTS Assay for Inhibitors of the Six1/Eya2 Interaction; AID 651725, 2012; Homeobox protein SIX1 (Homo sapiens) + Protein phosphatase EYA2 (Homo sapiens), …; 0.56% of 360,000 active; activity change, % (no concentration beside the values); AlphaScreen GST-Six1/His-Eya2 binding, biochemical; stronger effect = lower value; in the data active = activity change below about -65%; inconclusive = mostly about -30% to -63%; also: % is scaled to controls: 0 for no effect and ±100 for the full control effect
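Six1/Eya2 binding was read as AlphaScreen signal after compounds were pinned into GST-Six1 plus His-tagged Eya2 (5X stock 250/500 nM) in pH 8.0 Tris/NaCl/TCEP buffer, beads added, then incubated 1 h, 37 C, dark.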
CtBP-E1A blk – qHTS Assay for Inhibitors of the CtBP/E1A Interaction. AlphaScreen GST-E1A/His-CtBP binding, 1536-well; stronger effect = lower value. activity change, % (concentration not given with the values). 0.49% of 340,000 active; in the data active = activity change below about -65%; inconclusive = mostly about -30% to -63%; also: % is scaled to controls: 0 for no effect and ±100 for the full control effect
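In 5 uL wells, 23 nL compound meets equimolar GST-E1A and His-CtBP (5X stock 125 nM each) for 2 h, 37 °C. Beads (5X, 50 ug/mL) then 1 h, 37 °C, dark.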
Active calls of the source: *; [ ] = another dose, or the depositor's remark. Unless noted, calls follow the shape of the dose curve; as a rule, active = well fitted inhibition curve with a large enough effect; inconclusive = small, poorly fitted or top-dose-only effect; inactive = no such curve, though single readings can be large or run the other way.

Results for O=C(NCc1ccccn1)C(=O)NN=C1CCCCCCCCCCC1 ?
BAZ2B inh: -22%; JMJD2A Tudor inh: -7%; HP1b binding inh: 35%; G9a block: 4%; Six1-Eya2 inh: 2; CtBP-E1A blk: 3

What do the screens show for `CCN1CCN(C(=O)CCc2ccc(S(=O)(=O)NCCc3ccccc3)cc2)CC1`?
BAZ2B inh: 12%; JMJD2A Tudor inh: 14%; HP1b binding inh: 16%; G9a block: -8%[59 µM]; Six1-Eya2 inh: 1; CtBP-E1A blk: -1

Results for Cc1cc(C)cc(N2Cc3ccccc3C2)c1 ?
BAZ2B inh: -6%; JMJD2A Tudor inh: -24%; HP1b binding inh: 35%; G9a block: 10µM*; Six1-Eya2 inh: 5; CtBP-E1A blk: 3

How did Cc1ccnc(SCC(=O)c2cccs2)n1 do in these assays?
BAZ2B inh: -4%; JMJD2A Tudor inh: -8%; HP1b binding inh: 35%; G9a block: 35µM*; Six1-Eya2 inh: -4; CtBP-E1A blk: 0

Results for O=C(O)C(Cc1c[nH]c2ccccc12)NS(=O)(=O)c1ccc2ccccc2c1 (centres undefined) ?
BAZ2B inh: -4%; JMJD2A Tudor inh: -10%; HP1b binding inh: 31%; G9a block: -12%; Six1-Eya2 inh: -5

What do the screens show for `O=C(O)c1ccc(NC2=C(N3CCOCC3)C(=O)c3ccccc3C2=O)cc1`?
BAZ2B inh: inconclusive; JMJD2A Tudor inh: -17%; HP1b binding inh: 13%; G9a block: inconclusive; Six1-Eya2 inh: 3; CtBP-E1A blk: 6

Results for O=C(CCN1C(=O)/C(=C/c2cccs2)SC1=S)Nc1ccc(C(=O)O)c(O)c1 ?
BAZ2B inh: 56µM*; JMJD2A Tudor inh: 7%; HP1b binding inh: 27%; G9a block: 45µM*; Six1-Eya2 inh: inconclusive

What do the screens show for `c1ccc(N2CCN(c3nc(NCc4ccco4)c4ccccc4n3)CC2)cc1`?
BAZ2B inh: 45µM*; JMJD2A Tudor inh: 50µM*; HP1b binding inh: -38%; G9a block: 45µM*; Six1-Eya2 inh: -22; CtBP-E1A blk: -14

What do the screens show for `COCCSc1nnc(NC(=O)C2CC(=O)N(c3ccc(C)cc3)C2)s1` (centres undefined)?
BAZ2B inh: -15%; JMJD2A Tudor inh: -7%; HP1b binding inh: 28%; Six1-Eya2 inh: 25

What do the screens show for `CCN(Cc1ccccc1)C(c1cc2ccc(C)cc2[nH]c1=O)c1nnnn1CCOC` (centres undefined)?
BAZ2B inh: -31%; JMJD2A Tudor inh: -3%; HP1b binding inh: 15%; G9a block: 35µM*; Six1-Eya2 inh: 6; CtBP-E1A blk: -3

What do the screens show for `Cn1c(=O)c2c(ncn2CC(=O)Nc2cc(S(=O)(=O)N3CCCCC3)ccc2Cl)n(C)c1=O`?
JMJD2A Tudor inh: 1%; HP1b binding inh: 23%; Six1-Eya2 inh: 0; CtBP-E1A blk: -12

Results for CC1=C([N+](=O)[O-])C(c2ccccc2)C2=C(N1)c1ccccc1C2=O (centres undefined) ?
BAZ2B inh: 35µM*; JMJD2A Tudor inh: 25µM*; HP1b binding inh: inconclusive; G9a block: 10µM*; Six1-Eya2 inh: inconclusive; CtBP-E1A blk: -30

What do the screens show for `O=C(N1CCN(c2ccc(F)cc2)CC1)C1(c2cccs2)CCOCC1`?
BAZ2B inh: -11%; JMJD2A Tudor inh: -8%; HP1b binding inh: 1%; G9a block: 24%[59 µM]; Six1-Eya2 inh: -2; CtBP-E1A blk: -13

How did CC[n+]1c(C)n(-c2ccccc2)c2ccc(C(=O)OC)cc21 do in these assays?
BAZ2B inh: inconclusive; JMJD2A Tudor inh: -2%; HP1b binding inh: 27%; Six1-Eya2 inh: 3; CtBP-E1A blk: 6

How did O=C(COC(=O)CCOc1ccccc1)NCc1ccco1 do in these assays?
BAZ2B inh: 32µM*; JMJD2A Tudor inh: 40µM*; HP1b binding inh: inconclusive; G9a block: inconclusive; Six1-Eya2 inh: -11; CtBP-E1A blk: 10

What do the screens show for `CCN(CC)S(=O)(=O)c1ccc(C)c(C)c1`?
BAZ2B inh: 1%; JMJD2A Tudor inh: -1%; HP1b binding inh: 32%; G9a block: 19%[59 µM]; Six1-Eya2 inh: 4; CtBP-E1A blk: 5

How did O=C(CSc1nc2ccc(Cl)cc2[nH]1)c1c[nH]c2ccccc12 do in these assays?
BAZ2B inh: -19%; JMJD2A Tudor inh: -10%; HP1b binding inh: 30%; G9a block: 20µM*; Six1-Eya2 inh: -2; CtBP-E1A blk: 5

Results for Cc1cccc(N2C(=O)/C(=C\c3ccc(C(=O)O)cc3)c3ccccc3C2=O)c1 ?
BAZ2B inh: inconclusive; JMJD2A Tudor inh: -28%; HP1b binding inh: 27%; G9a block: 45µM*; Six1-Eya2 inh: 2; CtBP-E1A blk: -4

How did O=C(O)c1ccc(N/N=C/c2cccc(F)c2)cc1 do in these assays?
BAZ2B inh: 5%; JMJD2A Tudor inh: -26%; HP1b binding inh: 22%; G9a block: inconclusive; Six1-Eya2 inh: -18; CtBP-E1A blk: 6

How did Nc1ncnc2c1nc(Br)n2[C@@H]1O[C@@H]2COP(=O)(O)O[C@H]2[C@H]1O do in these assays?
JMJD2A Tudor inh: -9%; HP1b binding inh: 11%; Six1-Eya2 inh: 4; CtBP-E1A blk: -19

What do the screens show for `CC(C)(C)NC(=O)C(c1ccc(O)cc1)N(C(=O)CCC(=O)Nc1nccs1)c1ccc(F)cc1` (centres undefined)?
BAZ2B inh: -10%; JMJD2A Tudor inh: -9%; HP1b binding inh: -1%; G9a block: 11%; Six1-Eya2 inh: 4; CtBP-E1A blk: 4

Results for O=[N+]([O-])c1ccc(Sc2cccc3cccnc23)cc1 ?
BAZ2B inh: -36%; JMJD2A Tudor inh: inconclusive; HP1b binding inh: -6%; G9a block: -5%; Six1-Eya2 inh: -18; CtBP-E1A blk: -17

How did Cc1cc(N/N=C2/CCCc3ccccc32)nc2ccccc12 do in these assays?
BAZ2B inh: inconclusive; JMJD2A Tudor inh: inconclusive; HP1b binding inh: 18%; G9a block: 50µM*; Six1-Eya2 inh: 0; CtBP-E1A blk: 2

Results for Cc1ccc(NNC(=O)Nc2ccc(Cl)cc2)nn1 ?
BAZ2B inh: -23%; JMJD2A Tudor inh: 79µM*; HP1b binding inh: inconclusive; G9a block: 4µM*; Six1-Eya2 inh: 7; CtBP-E1A blk: -3

How did Clc1ccc(-n2cnnn2)cc1 do in these assays?
BAZ2B inh: 0%; JMJD2A Tudor inh: -15%; HP1b binding inh: 23%; G9a block: 4%; Six1-Eya2 inh: 3; CtBP-E1A blk: -19
